Bioassay records from PubChem.
PABP1 MLLE inh: inhibitors of microRNA-mediated deadenylation, human PABP1 MLLE binding; P11940; GST-MLLE / FITC-PAM2 fluorescence polarization; inhibition, % at 20 µM; hit rate 0.36% among 360,000; AID 588489; in the data active means inhibition above about 35%, passing the limit was not always enough;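 further: plate controls were DMSO wells with GST-MLLE for no effect and wells lacking GST-MLLE protein for full effect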
PABP polyA inh: PABP-poly(A) binding inhibition; P11940; PABP-poly(A) RNA binding, fluorescence polarization; inhibition, % at 35 µM; hit rate 1% among 290,000; AID 2014;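 further: calls also rest on retests at 20 µM and on dose response follow-up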
eIF4E-4G inh: inhibitors of eIF4E and eIF4G interaction in translation initiation; P63073+Q04637; TR-FRET eIF4E-eIF4GI(517-606) binding, 2 h; inhibition, % at 21.7 µM; hit rate 0.37% among 220,000;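 active means inhibition above about 30%, limit read from the data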;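 further: 0% = full FRET control wells and 100% = background wells lacking eIF4GI fragment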
Target sequence (P63073 whole entry, looked up, the tested form may be a part): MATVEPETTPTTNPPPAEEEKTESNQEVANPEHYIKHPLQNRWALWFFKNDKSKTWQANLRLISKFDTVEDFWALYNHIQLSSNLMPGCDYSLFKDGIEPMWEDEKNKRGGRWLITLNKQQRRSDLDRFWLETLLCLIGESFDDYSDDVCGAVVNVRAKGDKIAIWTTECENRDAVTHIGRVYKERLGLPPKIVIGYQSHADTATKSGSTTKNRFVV
Target sequence (Q04637 whole entry, looked up, the tested form may be a part): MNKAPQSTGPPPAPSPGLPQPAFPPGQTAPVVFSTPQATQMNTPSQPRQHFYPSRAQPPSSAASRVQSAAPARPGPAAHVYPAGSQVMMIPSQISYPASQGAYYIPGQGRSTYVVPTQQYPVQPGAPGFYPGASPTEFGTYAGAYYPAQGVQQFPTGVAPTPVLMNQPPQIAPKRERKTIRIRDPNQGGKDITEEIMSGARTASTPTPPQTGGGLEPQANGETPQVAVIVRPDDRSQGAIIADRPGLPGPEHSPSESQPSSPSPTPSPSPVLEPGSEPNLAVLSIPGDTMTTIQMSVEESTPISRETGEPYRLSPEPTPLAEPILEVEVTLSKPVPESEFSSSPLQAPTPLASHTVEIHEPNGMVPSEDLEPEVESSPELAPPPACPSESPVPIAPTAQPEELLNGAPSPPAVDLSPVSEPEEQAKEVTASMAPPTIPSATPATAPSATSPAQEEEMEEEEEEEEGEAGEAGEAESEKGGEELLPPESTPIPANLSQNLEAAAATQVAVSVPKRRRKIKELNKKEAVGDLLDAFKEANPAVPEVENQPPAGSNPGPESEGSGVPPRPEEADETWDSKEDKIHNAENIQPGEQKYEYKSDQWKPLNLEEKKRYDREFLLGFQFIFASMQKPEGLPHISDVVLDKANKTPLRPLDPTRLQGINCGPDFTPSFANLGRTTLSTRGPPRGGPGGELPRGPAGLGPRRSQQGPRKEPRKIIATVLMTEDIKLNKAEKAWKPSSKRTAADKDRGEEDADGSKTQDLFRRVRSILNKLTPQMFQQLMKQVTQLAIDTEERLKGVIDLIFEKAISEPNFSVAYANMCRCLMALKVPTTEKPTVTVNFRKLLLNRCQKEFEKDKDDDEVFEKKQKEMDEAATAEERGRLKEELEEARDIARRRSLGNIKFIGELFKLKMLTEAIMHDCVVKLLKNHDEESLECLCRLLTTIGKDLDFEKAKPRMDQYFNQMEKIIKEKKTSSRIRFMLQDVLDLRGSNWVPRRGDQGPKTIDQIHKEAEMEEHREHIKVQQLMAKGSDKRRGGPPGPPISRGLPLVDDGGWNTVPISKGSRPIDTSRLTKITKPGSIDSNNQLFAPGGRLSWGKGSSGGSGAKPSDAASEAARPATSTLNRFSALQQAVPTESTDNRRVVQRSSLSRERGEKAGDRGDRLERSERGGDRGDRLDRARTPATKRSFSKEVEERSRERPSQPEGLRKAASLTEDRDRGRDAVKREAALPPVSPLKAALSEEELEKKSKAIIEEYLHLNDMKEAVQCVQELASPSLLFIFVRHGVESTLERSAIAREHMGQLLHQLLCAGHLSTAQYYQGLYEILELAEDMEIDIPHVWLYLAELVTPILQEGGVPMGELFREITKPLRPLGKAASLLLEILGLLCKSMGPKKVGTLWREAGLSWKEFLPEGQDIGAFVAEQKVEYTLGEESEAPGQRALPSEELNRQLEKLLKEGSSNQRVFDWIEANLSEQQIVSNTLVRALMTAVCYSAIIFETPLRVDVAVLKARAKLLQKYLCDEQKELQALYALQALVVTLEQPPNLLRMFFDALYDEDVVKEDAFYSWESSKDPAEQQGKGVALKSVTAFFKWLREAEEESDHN
PERK inhibitor: blocks human PERK kinase; Q9NZJ5; CHO PERK-DD fusion, SEAP luminescence translation reporter; inhibition, % at 5.6 µM; hit rate 0.17% among 220,000; AID 1416;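 active means inhibition above the mean inhibition of all tested compounds plus 3 SD, set separately per screening campaign, cut at about 2.9% in these data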;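 further: PERK kinase domain activated by AP20187 dimerizer at 100 nM; 0% = DMSO with dimerizer and 100% = rapamycin at 8.4 µM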
eIF4H inh: inhibitors of RNA binding by human eIF4H; eIF4H fluorescence polarization binding assay; hit rate 0.94% among 290,000; AID 2012; inhibition, % at 35 µM;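 further: calls also rest on retests at 20 µM and on dose response follow-up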
An asterisk follows results filed as active; ? = inconclusive; . = no result shown; + = active, no number; [ ] = remark or other dose. Rows were chosen to be rich in hits. Some 1.6% of all compounds tested hit in one or more screens of this group. Unless noted, how the calls were made is not given here.

SMILES | PABP1 MLLE inh | PABP polyA inh | eIF4E-4G inh | PERK inhibitor | eIF4H inh
O=C(c1ccc2nc(-c3ccco3)c(-c3ccco3)nc2c1)N1CCN(c2ccccc2)CC1 | 21.6 | 53.1* | -19.2 | -0.1 | 93.7*
S=c1[nH]nc(-c2cc(-c3ccccc3)n[nH]2)n1/N=C/C=C/c1ccco1 | 3.5 | 62.1* | 4.8 | 1.0 | 101.5*
COc1ccc(N(CC(=O)N2CCN(c3cccc(C)c3)C(C)C2)S(=O)(=O)c2c(C)n[nH]c2C)cc1 (stereo unspecified) | -8.1 | 6.4 | 0.1 | 0.0 | -6.0
O=C(O)c1cc(-c2ccc(/C=C3\NC(=O)N(c4ccc(Cl)cc4)C3=O)o2)ccc1Cl | -15.0 | 92.1* | 8.0 | 1.5 | 85.3*
Cc1ccc(C)c(S(=O)(=O)Nc2cc(SCC(=O)O)c(O)c3ccccc23)c1 | 28.9 | -8.2 | 34.0*[fluorescence artefact?] | -0.3 | -4.1
CC(=O)Nc1sc2c(c1C#N)CC(C)(C)NC2(C)C | 6.0 | -1.9 | 2.7 | 0.5 | -5.1
N#C/C(=C(/O)COC(=O)Cc1c[nH]c2ccccc12)c1nc2ccccc2[nH]1 | -35.3 | 14.1 | 3.0 | -0.8 | 27.1
COc1ccccc1CNCC(=O)Nc1ccc(N2CCOCC2)cc1 | 3.1 | -1.8 | -11.7 | -0.7 | -10.6
Cn1nc(C(=O)O)c(=O)n(C)c1=O | 40.3* | . | . | . | .
Cc1c(C(=O)O)cccc1-n1c(C)cc(C=O)c1C | -6.1 | -7.7 | 0.0 | -0.4 | 72.2*
CCC(=O)N1CCN(c2ccc(NC(=S)NC(=O)c3cccc([N+](=O)[O-])c3)cc2)CC1 | 42.7* | -14.5 | 0.4 | -0.7 | -4.1
CC1CCC(NC(=O)Cn2cc3c(n2)CCCC3)CC1 (stereo unspecified) | 15.4 | 2.8 | -0.7 | 1.7 | -5.6
CCN(c1ccccc1)S(=O)(=O)c1cc(C(=O)NCc2ccco2)ccc1C | 9.2 | . | . | . | .
CCOc1ccc(C2C(C#N)=C(N)N(c3sc4c(c3C#N)CCCC4)C3=C2C(=O)CCC3)cc1 (stereo unspecified) | -23.9 | 29.7* | 3.5 | -1.0 | ?
O=C(Nc1ccc(N2CCOCC2)cc1)Nc1ccc2nc(-c3ccco3)c(-c3ccco3)nc2c1 | 26.8 | 10.0 | -15.4 | -0.8 | 107.3
S=c1[nH]nc(-c2ccco2)n1/N=C/c1ccc(Cl)cc1Cl | -38.4 | -7.3 | 49.4* | 1.0 | 0.1
CCOc1ccc(/C=C/C(=O)Nc2ccccc2C(F)(F)F)cc1 | 2.0 | 94.2* | -1.8 | 1.8 | +
O=C(Nc1ccccc1)Nc1ccccc1NS(=O)(=O)c1cccs1 | -2.5 | -2.1 | 2.5 | 0.9 | 3.8
O=S(=O)(Nc1ccc(C(F)(F)F)cc1)c1cnc[nH]1 | -5.6 | -7.1 | 4.0 | 0.8 | -2.3
Cc1ccc(NC(=O)COC(=O)CSC(=S)N2CCOCC2)cc1 | 6.2 | 54.9* | -3.3 | 1.0 | +
CCn1c(=NC(=O)C2COc3ccccc3O2)sc2c(C)ccc(OC)c21 (stereo unspecified) | 2.8 | 13.7 | 90.0* | 1.6 | 6.6
CCOC(=O)CNc1c(-c2ccc(O)cc2)nc2ccc(Cl)cn12 | -12.4 | 30.5* | 6.5 | 0.3 | 79.5*
CC(=O)NC1(C(F)(F)F)N=C2SCCN2C1=O (stereo unspecified) | 28.0 | -9.6 | 0.4 | 2.0 | 0.7
Nc1[nH]c2cc([N+](=O)[O-])ccc2c1-c1ccccn1 | -132.8 | 17.1* | . | . | 50.6
O=c1c(-c2ccnn2-c2ccc(F)cc2)cnc2n1CCS2 | -1.2 | -2.3 | 4.7 | 0.6 | -2.0
SMILES | PABP1 MLLE inh | PABP polyA inh | eIF4E-4G inh | PERK inhibitor | eIF4H inh
O=C(COC(=O)c1cccs1)NCc1ccco1 | -9.8 | 34.7 | . | . | 27.7
O=c1c2ccccc2n2c(-c3ccc(F)cc3)nnc2n1Cc1ccccc1 | -14.5 | + | -1.0 | 1.0 | 52.8*
CCC(CO)Nc1ccc(-c2nn(C)c(=O)c3ccccc23)cc1[N+](=O)[O-] (stereo unspecified) | 13.3 | 0.3 | 1.3 | -0.6 | -4.5
CC(C)(C)c1ccc(C(=O)Nc2ccc(N3CCOCC3)cc2)cc1 | 5.0 | -1.8 | 15.1 | -1.1 | -2.1
Cc1ccc(-n2nnnc2SCc2nc3sc(C)c(C)c3c(=O)[nH]2)cc1 | -92.8 | -10.7 | -2.0 | 0.2 | ?
Nc1nnc(CC(=O)N/N=C\c2ccc(-c3cccc(Cl)c3)o2)s1 | -30.6 | -10.1 | -1.1 | 0.9 | -9.3
COCCOC(=O)c1[nH]c2c(c1C)C(=O)CC(c1ccco1)C2 (stereo unspecified) | 7.0 | 37.3 | 8.4 | 1.2 | 83.6*
CC(=O)Nc1c(Br)cc(N2C(=O)CCC2=O)cc1Br | 0.7 | -2.3 | -3.2 | 3.1* | 4.1
CC1CCN(c2ccc(NC(=S)NC(=O)c3ccc(-c4cccc([N+](=O)[O-])c4)o3)cc2)CC1 | 40.5* | 12.0 | -22.4 | 0.8 | 11.2
O=C(C[n+]1cccc2ccccc21)c1ccc([N+](=O)[O-])cc1 | 3.8 | 6.4 | 3.8 | 0.1 | 7.7
Cc1ccccc1C(=O)Oc1ccc(Cl)cc1C(=S)N1CCOCC1 | -31.6 | 0.0 | . | . | -2.0
O=C(NCc1ccco1)c1ccc([N+](=O)[O-])o1 | 8.5 | + | 16.1 | 1.2 | 88.9*
Cc1ccc(CNCC2CCCO2)o1 (stereo unspecified) | -5.4 | 0.2 | -0.9 | 1.6 | -2.4
